Experimental data: PubChem BioAssay (NCI)
This is part of a sample that, as a whole, favours compounds with a hit. Of some 83,000 tested, about 20% had one in any assay.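 The test compound was applied at a single concentration to cells in 96-well plates for 48 hours, and percent growth was recorded.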 Calls of active or inactive are those of the source. The calls were made as follows: active = growth percent below 10; inactive = the rest.

Assays:
Assay in all cases: NCI-60 one-dose screen, 48 h (100 = growth as untreated, 0 = no growth, -100 = all killed)
Conditions in all cases: 10 µM unless noted
[1] = system: NCI-H23 lung
[2] = system: NCI-H226 lung
[3] = system: NCI-H322M lung
[4] = system: HOP-62 NSCLC
[5] = system: NCI-H460 lung
[6] = system: HOP-92 NSCLC
[7] = system: NCI-H522 lung
[8] = system: A549/ATCC NSCLC
[9] = system: 786-0 renal
[10] = system: COLO 205 colon

Measured: growth

Fc1cnccc1-c1nc2ccc3[nH]ncc3c2c2c1CCCC2
inactive: [1] 31.9% | [2] 30% | [3] 29.5% | [4] 21% | [5] 25.8% | [6] 40.7% | [7] 18.8% | [8] 14.6% | [9] 28.1% | [10] 17.6%

O=[N+]([O-])c1ccccc1CN1CCCCC1
inactive: [1] 92.8% | [2] 112% | [3] 106% | [4] 107% | [5] 116% | [6] 89.7% | [7] 110% | [8] 106% | [9] 111% | [10] 111%

Cc1nc2ccc(Nc3nc(Cl)nc(N4CCOCC4)n3)cc2n1Cc1ccccc1
inactive: [1] 16.5% | [2] 82.5% | [3] 51% | [4] 50.1% | [5] 91.3% | [6] 36.1% | [8] 92% | [9] 68.3% | [10] 100%
active: [7] -38.6%

COc1ccc(Nc2ncccc2C(=O)NCc2cn(Cc3cc(OC)cc(OC)c3)nn2)cc1
inactive: [1] 103% | [2] 98.3% | [3] 105% | [4] 81.9% | [5] 98.3% | [6] 93.2% | [7] 79.4% | [8] 89.5% | [9] 95.3% | [10] 114%

CC(C)(C)CC(C)(C)NCc1cc(C(C)(C)C)cc(CNC(C)(C)CC(C)(C)C)c1O
active: [6] -1.38% | [7] 8.73% | [10] 0.858%
inactive: [1] 38.7% | [2] 72.7% | [3] 83.3% | [4] 69.4% | [5] 50.8% | [8] 67.6% | [9] 71.1%

COc1ccc(Br)c2ccccc12
inactive: [1] 109% | [2] 106% | [3] 117% | [4] 103% | [5] 114% | [6] 93.9% | [7] 97.9% | [8] 104% | [9] 115% | [10] 120%

O=C(CSc1ccc(Cl)cc1)Nc1ccc(-c2nc3ccccc3s2)c(Cl)c1
inactive: [1] 20.9% | [2] 77.4% | [3] 87.7% | [4] 75.3% | [5] 41.5% | [7] 28.2% | [8] 48.8% | [9] 48.9% | [10] 76.2%
active: [6] 6.61%

CCC(=O)NC(O)C(Cl)(Cl)C(C)Cl (stereo not given)
inactive: [1] 96.3% | [2] 95.7% | [3] 99.6% | [4] 102% | [5] 109% | [6] 88.1% | [7] 102% | [8] 97.5% | [9] 101% | [10] 114%

COc1ccc(-c2nc3ccc(Cc4ccc5nc(-c6ccc(OC)cc6)[nH]c5c4)cc3[nH]2)cc1
active: [1] -17.9% | [7] -13.4% | [10] 5.61%
inactive: [2] 90.6% | [3] 97.7% | [4] 49.1% | [5] 69.1% | [6] 77.9% | [8] 48.5% | [9] 89.5%

CNC(=O)c1cc(Oc2ccc(NC(=O)c3nc(S(C)(=O)=O)sc3-c3ccc(F)cc3)cc2)ccn1
inactive: [1] 94.8% | [2] 101% | [3] 28.2% | [4] 94.9% | [5] 84.7% | [6] 138% | [7] 53.4% | [8] 94.8% | [9] 98.3% | [10] 69.1%

COc1cc2c(cc1I)-c1c(cc(OC)c(OC)c1OC)CC[C@@H]2NC(C)=O
inactive: [2] 33.6% | [3] 61.6% | [4] 14.7% | [6] 43.7% | [8] 28.3% | [9] 16.4%
active: [1] 4.9% | [5] 1.44% | [7] -22.3% | [10] -52.8%

COc1c(B(O)O)cccc1-c1nc2c(F)cc3n[nH]c(C)c3c2c2c1CCCC2
inactive: [1] 17.5% | [3] 27.6% | [4] 22% | [5] 11.7% | [6] 24.7% | [9] 19.8% | [10] 15.6%
active: [2] -0.685% | [7] 9.41% | [8] 9.82%

CC(=O)c1cccc(Nc2ncnc3ccc(NC(=O)c4ccco4)cc23)c1
inactive: [1] 88.7% | [2] 87.6% | [3] 102% | [4] 113% | [5] 96.1% | [6] 71.7% | [7] 83.3% | [8] 90.4% | [9] 89.5% | [10] 98.5%

O=C(Nc1ccc(OS(=O)(=O)c2ccc(F)cc2)cc1)C12CC3CC(CC(C3)C1)C2
inactive: [1] 74.9% | [2] 87.6% | [3] 92.4% | [4] 54.1% | [5] 63.6% | [6] 48.1% | [7] 66% | [8] 56.2% | [9] 59.3% | [10] 54.3%

CN(CCO)c1ccc(N2Cc3ccccc3OC3=C2C(=O)c2c(O)ccc(O)c2C3=O)cn1
active: [1] -66.5% | [2] 0.236% | [3] -0.583% | [4] -46.3% | [5] -51.2% | [6] -71.9% | [7] -49.8% | [8] -18.9% | [9] -91.2% | [10] -81.8%

O=C(Nc1ccc2[nH]c3ccccc3c2c1)c1ccccc1Cl
inactive: [1] 67.7% | [2] 81.1% | [3] 56.4% | [4] 45.1% | [5] 22.5% | [6] 76.1% | [7] 15.7% | [8] 40.5% | [9] 62.1% | [10] 14%

FC1(F)CCN(Cc2c[nH]c3cc(Cl)ccc23)C[C@H]1CCc1ccccc1
inactive: [1] 67.7% | [2] 43.5% | [3] 84.3% | [4] 46.1% | [5] 42.8% | [6] 37.3% | [7] 67.6% | [8] 43% | [9] 66.9% | [10] 69.5%

C#CC[C@@H]1C[C@]2(C)[C@H]3CC[C@@H]4[C@H]5C(C(=C)C)CC[C@]5(C(=O)NCCCN5CCN(CCCN)CC5)CC[C@@]4(C)[C@]3(C)CC[C@H]2C(C)(C)[C@H]1OC(C)=O (stereo not given in full)
active: [1] 3.21% | [3] -81.2% | [4] -59.7% | [5] -77% | [6] -78.3% | [7] 4.62% | [8] -61.9% | [9] -97.5% | [10] -68.3%
inactive: [2] 87.4%

Cc1cc(-c2nnc(/C=C/c3ccc4c(c3)OCO4)o2)n[nH]1
inactive: [1] 77.7% | [2] 95.2% | [3] 66.5% | [4] 78.5% | [5] 84.3% | [6] 80.7% | [7] 15.2% | [8] 58.7% | [9] 97.2% | [10] 61.6%

COc1c(C(=O)/C=C/c2ccc(C)o2)c(O)cc2occc12
inactive: [1] 79.5% | [2] 75.3% | [3] 97.2% | [4] 59.2% | [5] 70.1% | [6] 68% | [7] 41.8% | [8] 58.8% | [9] 99.1% | [10] 104%

Nc1ccc(C(OC(=O)c2cc3ccccc3c(Cc3c(O)c(C(=O)OC(c4ccc(N)cc4)(c4ccc(N)cc4)c4ccc(N)cc4)cc4ccccc34)c2O)(c2ccc(N)cc2)c2ccc(N)cc2)cc1
inactive: [2] 30.8% | [8] 10.7% | [9] 23.5%
active: [1] 9.92% | [3] 3.77% | [4] 6.24% | [5] 1.82% | [6] -6.69% | [7] 9.97% | [10] -83.7%

COc1ccc(C(=O)/C=C/c2cn(-c3ccccc3)nc2-c2cccc(Nc3ccnc4cc(Cl)ccc34)c2)cc1
inactive: [1] 101% | [2] 95.4% | [3] 101% | [4] 103% | [5] 96.6% | [6] 64.9% | [7] 96.7% | [8] 95.3% | [9] 99.5% | [10] 102%

c1ccc2c(Cc3csc4ccccc34)csc2c1
inactive: [1] 84.7% | [2] 95.1% | [3] 87.2% | [4] 83.2% | [5] 104% | [6] 77.7% | [7] 65.3% | [8] 83% | [9] 93.8% | [10] 83.3%

COc1cc(NC(C)CCCN)c2ncccc2c1Sc1ccc(Cl)cc1 (stereo not given)
active: [10] -77.4%
inactive: [1] 86% | [2] 76.1% | [3] 77% | [4] 67.7% | [5] 10.1% | [6] 15.2% | [7] 75.4% | [8] 59.1% | [9] 63.7%

O=S(=O)(NCC[C@@H]1C[C@H]1c1ccc2ccccc2c1)c1ccc(C(F)(F)F)cc1
inactive: [1] 84.9% | [2] 86.1% | [3] 100% | [4] 105% | [5] 96.1% | [6] 91.4% | [7] 83.8% | [8] 85.3% | [9] 96.3% | [10] 105%

Cc1ccc2cc3c(NC(=O)c4cccnc4)nn(C)c3nc2c1
inactive: [1] 90% | [2] 85.3% | [3] 89.4% | [4] 101% | [5] 98.2% | [6] 81.5% | [7] 67.1% | [8] 95.7% | [9] 98.6% | [10] 85.5%

COc1ccc(/C=C2\Cc3c(Br)cccc3C2=O)c(OC)c1
inactive: [1] 66% | [2] 93.7% | [3] 94.7% | [4] 69.6% | [5] 79.8% | [6] 88.2% | [7] 55.9% | [8] 68.9% | [9] 93% | [10] 80.3%
